70 compounds from PubChem BioAssay AID1654 (Sanford-Burnham Center for Chemical Genomics, 2009) can be followed below.

Molecules are shown by their SMILES. Hit rate of the full screen: of about 290,000 compounds, about 1,500 (0.52%) were called active. The list comes from a sample in which actives are over-represented; it also holds similar structures and randomly drawn compounds. A number with no mark means an inactive call. No stated cut-off is given here; in the data, active means inhibition above about 50%; inactive means the rest.

Dual specificity protein phosphatase 3 (Homo sapiens), sequence (P51452 whole entry, looked up): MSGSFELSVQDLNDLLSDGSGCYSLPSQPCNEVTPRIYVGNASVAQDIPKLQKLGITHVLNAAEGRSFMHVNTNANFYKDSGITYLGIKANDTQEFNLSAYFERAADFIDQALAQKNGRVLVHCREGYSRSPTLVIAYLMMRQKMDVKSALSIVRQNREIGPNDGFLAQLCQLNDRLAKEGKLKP

This experiment concerns the target Dual specificity protein phosphatase 3 (Homo sapiens) (UniProt P51452). The experiment is described as follows: inhibition of human DUSP3 activity – biochemical, absorbance, uHTS, primary screen (AID 1654). The settings on record: recombinant VHR phosphatase, pNPP absorbance, at 13.3 µM, active compounds read high.
For `CCN1C(=NCCc2cccnc2)N[C@@H](c2ccccc2)[C@H](C(=O)OC)[C@H]1C`, the inhibition was 36%.
With `COc1cc(C(=O)NCc2ccc(-n3cccc3)cc2)cc(OC)c1OC`, the inhibition was 33.3%.
In the case of `O=C(O)c1cc(S(=O)(=O)N(Cc2ccccc2)c2ccccc2)ccc1Cl`, the inhibition is 10.4%.
As for `Cc1ccccc1NS(=O)(=O)CCCCC(Cl)(Cl)Cl`, the figure is 15.4%; as for `CCOC(=O)C1CCN(C(=O)COc2cccc3ccccc23)CC1`, 1.1%.
Under `COc1cccc(NC(=S)NCCCN2CCOCC2)c1` stands 16.2%; under `Cc1ccc(-c2ccnc3[nH]n(-c4ccccc4)c(=O)c23)cc1`, 60% (active).
Take `O=C(c1nnc(-c2ccc(Cl)cc2)o1)C1CCCC1`: the inhibition was 51.3% (active).
On to `CCOc1ccc(-n2c(SCC(=O)Nc3ccc(OC)cc3)nc3sc4c(c3c2=O)CCN(C)C4)cc1`, for which the inhibition is 5.3%.
`NC(=O)N1CCc2ccccc21`: the inhibition was 30.9%.
Under `COc1cccc(C(=O)Nc2nnc(S(=O)(=O)N3CCCCC3)s2)c1` stands 9.5%; under `Cc1cc(NC(=O)[C@H](C)NC(=O)c2ccco2)ccc1Br`, 10%; under `CCc1ccc(NC(=O)Cn2nnc(C(=O)NCc3ccc(OC)cc3)c2N)cc1`, -1.9%.
Under `CC(C)=CCCC1(C)C=Cc2c(ccc3c2[nH]c2cc(O)c(C)cc23)O1` (stereo not given) stands 16.5%; under `COc1ccc2oc(=O)cc(-c3cc4ccccc4o3)c2c1`, 52.7% (active); under `Cc1ccc(NC(=O)c2nc[nH]c2C(=O)N[C@@H](CCCCNC(=O)OC(C)(C)C)C(=O)OC(C)(C)C)cc1`, -0.7%.
Consider `CCOc1ccc2[nH]c(C(=O)N/N=C/c3cccc(OC)c3OC)cc2c1`, for which the inhibition was 26.8%.
As for `COc1cc(S(=O)(=O)N2CCN=C2c2ccccc2)ccc1Cl`, the figure is 47.5%.
As to `COC(=O)NNC1=CC(=O)CC(C)(C)C1`, the inhibition is 1.2%.
`CCOC(=O)c1cccc(NC(=O)CCc2nnc3ccc(N4CCOCC4)nn23)c1`: the inhibition was 10.4%.
For `COc1ccc(CN(C)C(=S)Nc2ccc(Cl)cc2Cl)cc1`, the inhibition was -0.1%.
With `COC(=O)c1cc(C(=O)NC(C)C2CC3CCC2C3)cc([N+](=O)[O-])c1` (stereo not given), the inhibition was -11.2%.
With `CCc1ccc(N2CC(C(=O)N3CCCCCC3)CC2=O)cc1` (stereo not given), the inhibition is 30.7%.
Under `Cc1c(CCC(=O)O)c(=O)oc2c(C)c(OCc3ccccc3Cl)ccc12` stands 57.3% (active); under `CC1CCCCC1NC(=O)C1CCCN1S(=O)(=O)c1cccc2nsnc12` (stereo not given), 16.6%; under `O=C(COC(=O)C1CC2C=CC1C2)Nc1ccccc1` (stereo not given), -9.6%.
In the case of `C#CC(CCN1CCCCC1)(OC)c1ccccc1` (stereo not given), the inhibition is 5.2%.
Turning to `COc1ccccc1N1CCC(N2CCN(CC(C)(C)C)C(CCO)C2)CC1` (stereo not given), the inhibition is 59.1% (active).
For the compound `COc1cccc2cc(C(=O)NCc3ccc(C)cc3)c(=N)oc12`, the inhibition is 53.5% (active).
With `N=c1oc2ccccc2cc1C(=O)NCc1ccccc1`, the inhibition is -2.5%.
In the case of `CCCn1nnnc1NCc1ccc(CC)cc1`, the inhibition is 10.8%.
In the case of `Cc1ccc(S(=O)(=O)N(CC(O)CN2C(=O)NC(C)(C)C2=O)c2cccc([N+](=O)[O-])c2)cc1` (stereo not given), the inhibition is 6.7%.
Turning to `O=C(O)C(NS(=O)(=O)c1cccc2nsnc12)c1ccccc1` (stereo not given), the inhibition was 13.3%.
Turning to `C[C@H](NC(=O)C1CCN(S(=O)(=O)c2ccccc2)CC1)C(=O)NCc1ccccc1`, the inhibition is 52.3% (active).
`Cc1nc(C)c(-c2nnc(-c3cccc(S(=O)(=O)N(C)C)c3)o2)cc1C(=O)NN`: the inhibition is 1%.
Under `COc1cc2cc(C(=O)N/N=C/c3cccc(OC)c3OC)[nH]c2cc1OC` stands 58.2% (active).
Take `CCN(CC)c1ccc(/C=N/NC(=O)CNC(=O)c2cccs2)cc1`: the inhibition is 10.2%.
Take `COc1cc(/C=C2\C(=N)N3N=C(CC(=O)N4CCOCC4)SC3=NC2=O)cc(OC)c1OC`: the inhibition was -15.7%.
`CCCCNC(=O)C1CCCN(S(=O)(=O)c2ccc(S(=O)(=O)NCC(C)C)cc2)C1` (stereo not given): the inhibition was 6.5%.
Under `OC(CNCc1ccc2c(c1)OCO2)COc1ccccc1` (stereo not given) stands 0.8%.
With `CCOc1ccc2[nH]c(=O)c(CN(CCCO)S(=O)(=O)c3ccc(F)cc3)cc2c1`, the inhibition was 39.4%.
Regarding `CCc1ccc(CNC(=O)C2CCN(c3nnc(C)c4c(C)n(-c5ccc(C)cc5)nc34)CC2)cc1`, the inhibition was -20.3%.
Under `CCc1ccc(-c2cc(C)no2)cc1S(=O)(=O)NCCc1ccc(S(N)(=O)=O)cc1` stands 28%; under `Cc1ccc(S(=O)(=O)NCC(=O)N2CCOCCOCCOCCOCC2)cc1`, 33.9%.
In the case of `Cn1c(SCC(=O)NC2CCCCC2)nnc1-c1cc2ccccc2o1`, the inhibition was 55.6% (active).
`CCOc1ccc2c(c1)c(=O)c(S(=O)(=O)c1ccc(C)cc1)cn2CC`: the inhibition is 52.5% (active).
As for `COc1cc(Cl)ccc1OCc1cc(C(=O)N(C)CCc2c(C)n[nH]c2C)no1`, the inhibition is 1.6%.
`COC(=O)C1(CCSC)NC(c2ccc(OC)cc2OC)C2C(=O)N(c3cccc(C(C)=O)c3)C(=O)C21` (stereo not given): the inhibition was 4.9%.
Regarding `CSc1ncccc1C(=O)OCc1ccc(Br)cc1`, the inhibition was 58.3% (active).
As to `COc1ccc2[nH]c(C(=O)N/N=C/c3cc(OC)c(OC)c(OC)c3)cc2c1`, the inhibition was 14.1%.
For the compound `O=C(CCS(=O)(=O)c1ccc2c(c1)NC(=O)CS2)NCc1ccccc1Cl`, the inhibition is 25.2%.
Under `CCOc1cccc(-c2nnc(SCC(=O)NC3CC3)n2C)c1` stands 24%.
On to `O=C(Nc1ccc(S(=O)(=O)Nc2ccccn2)cc1)c1ccccc1`, for which the inhibition is 5.4%.
Take `CCc1ccccc1NC(=O)c1ccc2c(c1)CCN2S(C)(=O)=O`: the inhibition is -17.9%.
Regarding `CCOc1ncccc1C(=O)N(C)CC(=O)Nc1ccc(F)cc1`, the inhibition was 59.9% (active).
Take `CCOC(=O)c1cc(S(=O)(=O)NCCc2ccc(OC)c(OC)c2)cn1C`: the inhibition is 55.6% (active).
Under `CSc1ccccc1-c1nnc(-c2ccc(Cl)cc2)o1` stands 25.3%; under `Cc1cccc(C(=O)N2CCCC(Nc3ccc(C(C)C)cc3)C2)n1` (stereo not given), 10.8%.
Under `Cn1c(SCc2ccc(F)cc2)nnc1-c1ccncc1` stands 53% (active); under `CSc1ncccc1C(=O)NC1CCCCCC1`, 21.8%; under `Cc1c(CC(=O)N2CCN(C(=O)C3COc4ccccc4O3)CC2)c(=O)oc2c(O)c(O)ccc12` (stereo not given), 9.7%.
Under `CCc1cc(-c2nnc(SCC(=O)NC3CC3)n2C)cs1` stands 24%; under `COc1ccc(OC)c(CNC(=O)Cn2nc(C)c3c(C)n(-c4ccc(C)cc4)nc3c2=O)c1`, -9%.
In the case of `CC(C)CC(=O)NC(=S)NNC(=O)c1cccc([N+](=O)[O-])c1`, the inhibition is -16.7%.
Regarding `CCOc1ccc(CCNC(=O)CCc2nnc3ccc(N4CCCC4)nn23)cc1OCC`, the inhibition was 21.2%.
With `CCS(=O)(=O)NCCc1ccc(OC)c(OC)c1`, the inhibition was 3.5%.
In the case of `O=C(NCCOc1cccnc1)c1ccc(OC2CCN(Cc3ccccn3)CC2)cc1`, the inhibition was 18.5%.
With `O=C(CNC(=O)c1cccnc1)N/N=C/c1cc(Br)c(O)c(Br)c1`, the inhibition was 52.6% (active).
Regarding `COc1ccc(N(CC(=O)N2CCOCC2)S(=O)(=O)c2ccccc2)cc1Cl`, the inhibition was 18.1%.
`CC1CCCCC1NC(=O)c1cn(C)c2ccc(S(=O)(=O)N3CCOCC3)cc2c1=O` (stereo not given): the inhibition was 5.7%.

A word on the inhibition: it is the change of the read-out against control, counted positive when it falls.
